High-throughput results from PubChem.
Rab9 promoter act – activates the Rab9 promoter; Huh7 Rab9 promoter-luciferase reporter, luminescence, 24 h; Potency, µM (highest dose often 9.22 µM), inactives show top-dose activation, negative = inhibition, actives largely listed as activators; 320,000 tested, 2.8% active; note: % of control where 0% means no effect; nearly all actives have a fitted effect of over 60% in size
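Quantitative HTS format; Huh7 Rab9-luciferase reporter cells (1500/well) receive compound 2 h post-plating, incubate 24 h at 37 °C, then get luciferase reagent for 10 min before luminescence reading.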
SMN2 splice enh – enhancers of SMN2 splice variant expression | Potency, µM (doses to about 46.1 µM), for inactives: at the highest dose activity change, positive = activation, most hits filed as activators | HEK293 SMN2-luciferase splicing reporter, luminescence, 30-36 h | 210,000 tested, 2.8% active | AID 1458; note: % of control where 0% means no effect; nearly all actives have a fitted effect of over 55% in size
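HEK293 cells carry an SMN2 minigene-luciferase reporter in which exon 7 inclusion puts luciferase in frame. Cells were seeded at 2000 cells/well, attached for 10-12 hours, then exposed to compounds for 30-36 hours at 37C before ONE-Glo luminescence.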
ELG1 repair inh – blocks ELG1-dependent DNA repair in HEK293T cells | HEK293T ELG1-luciferase reporter, luminescence, 16 h; DNA damage induced by 5-fluorouridine | Potency, µM (highest dose often 46.1 µM), for inactives: top-dose activity change, negative = inhibition, hits mostly inhibitors | 330,000 tested, 2.3% active; note: % is set by controls: 0 for no effect and ±100 for the full control effect; nearly all actives have a fitted effect of over 55% in size
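Overnight (16 hr) co-exposure of 2,000 cells/well to 5-fluorouridine and compound at 37 °C preceded detection. Luciferase was quantified via ONE-Glo luminescence; loss of signal denotes inhibition.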
ELG1 genotoxic – induces genotoxicity in HEK293T cells with luciferase-tagged ELG1. 330,000 tested, 1.3% active. HEK293T ELG1-luciferase reporter, luminescence, 16 h. Potency, µM (series often up to 46 µM), for the others: at the highest dose activity change, positive = activation, usual class: activators; note: % of control where 0% means no effect; nearly all actives have a fitted effect of over 60% in size
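16 hr compound incubation (37 °C, 5% CO2) of HEK293T cells carrying luciferase-tagged ELG1; luciferase then measured by ONE-Glo luminescence after 30 min at RT.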
NPC1 prom act – activates the NPC1 promoter | 320,000 tested, 2.4% active | Potency, µM (highest dose often 9.22 µM), for the others: at the highest dose activation, most hits filed as activators | Huh7 NPC1 promoter luciferase reporter, 24 h; note: % of control where 0% means no effect; nearly all actives have a fitted effect of over 60% in size
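Luminescence from an NPC1 promoter-driven luciferase reporter in stably transfected Huh7 cells was measured after 24 h compound treatment at 37 °C, followed by 10 min ambient incubation with luciferase detection reagent.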
FLuc modulator – counter-screen for miR-21 project: firefly luciferase inhibitors or activators; 360,000 tested, 6.9% active; Potency, µM (top dose mostly 57.5 µM), for inactives: at the highest dose activity change, negative = inhibition, actives largely listed as inhibitors; purified FLuc, Km substrates, luminescence inhibition; P08659;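 note: plate controls were vehicle for no effect and reference inhibitor for full effect; nearly all actives have a fitted effect of over 55% in size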
Target sequence (P08659 whole entry, looked up): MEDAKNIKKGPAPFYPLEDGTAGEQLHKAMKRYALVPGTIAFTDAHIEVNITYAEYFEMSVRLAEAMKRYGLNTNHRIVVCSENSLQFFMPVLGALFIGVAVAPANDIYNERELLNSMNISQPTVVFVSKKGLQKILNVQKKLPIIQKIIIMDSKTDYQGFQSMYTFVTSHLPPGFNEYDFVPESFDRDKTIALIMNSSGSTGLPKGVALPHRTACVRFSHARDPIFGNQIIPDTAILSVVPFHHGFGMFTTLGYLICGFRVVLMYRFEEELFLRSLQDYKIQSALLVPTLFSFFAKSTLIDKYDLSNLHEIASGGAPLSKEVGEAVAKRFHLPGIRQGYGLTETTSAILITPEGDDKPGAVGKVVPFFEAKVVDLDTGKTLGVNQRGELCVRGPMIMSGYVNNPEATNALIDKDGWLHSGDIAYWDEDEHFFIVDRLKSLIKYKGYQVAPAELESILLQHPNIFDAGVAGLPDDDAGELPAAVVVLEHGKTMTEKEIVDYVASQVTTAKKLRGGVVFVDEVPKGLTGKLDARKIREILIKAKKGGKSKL
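Biochemical qHTS of compounds, final roughly 60 µM downward over six points, against 10 nM purified firefly luciferase using Km concentrations of substrates (10 uM D-luciferin, 10 uM ATP) in Tris acetate pH 7.5 buffer; luminescence output.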
* = called active by the depositor; ? = inconclusive; . = no result given; [ ] = another dose, or the depositor's remark. This is a sample that favours compounds with a hit; in the whole collection about 9.2% have one here. Calls come from the whole dose curve; as a rule, active = well fitted curve in the direction sought with a large enough effect; inconclusive = small, poorly fitted or top-dose-only effect, or another doubt; inactive = no such curve, though single readings can be large; an effect the other way counts as inactive or inconclusive. Potency is the fitted concentration of half-maximal effect.

SMILES | Rab9 promoter act | SMN2 splice enh | ELG1 repair inh | ELG1 genotoxic | NPC1 prom act | FLuc modulator
CCc1nn(CC(=O)NCCN(CC(C)C)CC(C)C)c(=O)c2cc3sc(C)cc3n12 | . | -1.9% | . | . | . | -5.5%
O=C(O)c1ccc(COc2ccccc2Cl)cc1 | 23.7% | 11.8% | ? | 2.3% | 13.9% | 21.3µM*
COc1ccc(F)cc1S(=O)(=O)n1cc(C)nc1-c1ccccc1 | 0.6% | 3.55µM* | 13.6% | -0.1% | 0.7% | -1.5%
O=C(Cn1cc(SCc2ccccc2Cl)c2ccccc21)N1CCOCC1 | ? | 17.8µM* | ? | 13.4% | ? | 12µM*
O=c1[nH]c(CSc2cccc[n+]2[O-])nc2ccccc12 | 17.6% | . | ? | 1.3% | 27.7% | -8.4%
CCNc1nc(NCC)nc(N/N=C/c2ccc(N(C)C)cc2)n1 | -3.0% | 4.2% | 16.9% | -1.3% | 2.1% | ?
O=[N+]([O-])c1ccc(S(=O)(=O)NCCS(=O)(=O)N2CCN(c3ccccc3)CC2)cc1 | 1.4% | . | ? | -4.7% | -2.6% | 4.0%
c1coc(CNc2nc(-c3cccs3)cs2)c1 | ? | ? | -12.4% | 6.3% | ? | 23.9µM*
Cc1nn(Cc2ccccc2)c(C)c1/C=N/NC(=O)c1ccccc1O | -8.3% | . | ? | 2.4% | -8.4% | 7.57µM*
COc1cc(OC)c(C(=O)Nc2ccc3ccccc3c2)cc1OC | 2.51µM* | . | ? | ? | ? | 4.78µM*
Cc1ccn2c(Nc3ccccc3C)c(-c3ccncc3)nc2c1 | -9.8% | 17.8µM* | ? | 1.7% | -3.4% | ?
Cc1ccc(NC(=O)c2cc3ccccc3o2)cc1Cl | 3.16µM* | . | ? | ? | 3.98µM* | 3.38µM*
Cc1ccc2nc(-c3ccccc3C)oc(=O)c2c1 | 1.1% | . | 3.6% | 0.4% | -1.8% | 6.01µM*
CC(=O)c1ccc(NC(=O)COCc2cc(-c3ccc(F)cc3)on2)cc1 | . | . | . | . | . | -0.3%
CN(C)CCSc1nc2cc(S(=O)(=O)N3CCCCC3)ccc2o1 | . | . | -25.7% | -6.1% | . | .
CCC(C(=O)NCCc1ccc(Cl)cc1)n1nc(C)c2c(C)n(-c3ccccc3)nc2c1=O (configuration not stated) | . | . | . | . | . | -10.7%
O=C(COC(=O)c1c(F)cccc1F)NCCNC(=O)COC(=O)c1c(F)cccc1F | 3.0% | . | 13.5% | 16.0% | -0.6% | 3.2%
CCOC(=O)c1cc(-c2ccccc2)n(CC(=O)Nc2ccc(CC)cc2)c1C | . | . | . | . | . | -3.2%
Cc1cc(OCC(=O)N(C)C2CCCCC2)ccc1Cl | 0.631µM* | ? | ? | 26.3% | 0.355µM* | 2.69µM*
CC1(C)CC(=O)C(C=NCc2ccc3c(c2)OCO3)=C(O)C1 | 7.5% | 1.1% | 17.5% | 9.4% | 6.6% | -3.1%
CC(C)(C)NC(=O)COC(=O)c1ccccc1OCC(=O)Nc1ccc(Br)cc1 | ? | . | ? | 0.9% | ? | 1.07µM*
N#Cc1ccc(NCC(=O)Nc2ccc3c(c2)OCCO3)cc1 | 0.5% | -9.9% | 7.3% | 0.4% | -3.8% | ?
Cc1cc2c3c([nH]c2cc1S(=O)(=O)N1CCC2(CC1)OCCO2)CCCC3=O | -15.3% | . | ? | -9.1% | -13.2% | 1.2%
CC1(C)Cc2ccccc2C(/C(C#N)=N/O)=N1 | -5.4% | 9.3% | -23.5% | -12.2% | 0.6% | ?
O=c1cc(-c2ccc(O)cc2)oc2ccccc12 | ? | ? | ? | ? | ? | 10.7µM*
CC(=O)OC[C@@]12C(=O)[C@@H](O)[C@@H](C)[C@]3(C[C@@H](c4ccoc4)O[C@@H]3OC(C)=O)[C@H]1CCC[C@]21CO1 | . | 11.9% | . | . | . | .
